Compound activity (PubChem BioAssay)
Shown is part of a subset that was picked to be rich in hits.
Pf Dd2 growth = Plasmodium falciparum Dd2 growth inhibition; 120,000 tested, 4.3% active; Potency, µM (doses to about 28.9 µM), hits mostly inhibitors; P. falciparum Dd2 growth, SYBR Green, 72 h; active = well fitted inhibition curve with a large enough effect; note: nearly all actives have a fitted effect of over 65% in size
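Readout: SYBR Green fluorescence, 485 nm excitation, 535 nm emission, after ~16 h lysis at 37C. Before that, Dd2-infected red cells (2.5% hematocrit) grew 72 h with compound, 29 uM top final concentration.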
Numbers stand for hits; [ ] = dose if it differs, or a comment.

Screening COc1ccc(-c2nc(-c3c(C)noc3C)cc3cc(CO)oc23)cn1 returned Pf Dd2 growth inactive.
`CN1CCN(c2nc3c(c(=O)[nH]2)CCN(Cc2cn[nH]c2-c2ccccc2)CC3)CC1` gave Pf Dd2 growth inactive[5.79 µM].
Screening O=C(Nc1cccc(-c2nc3ccccc3o2)c1)c1cc([N+](=O)[O-])ccc1N1CCOCC1 returned Pf Dd2 growth 8.9µM.
For O=C(c1ccccn1)C1CCCN(C(=O)c2cnc(-c3cccnc3)nc2)C1 (stereo not given) the results were Pf Dd2 growth inactive.
For CN1[C@@H](CCC(=O)NCc2ccc(F)cc2)CNC(=O)[C@@H]2[C@H]1CCN2Cc1ccc(O)cc1 the results were Pf Dd2 growth inactive.
`Cc1cn(CC(=O)NC2CCOC3(CCOCC3)C2)c(=O)[nH]c1=O` (stereo not given) gave Pf Dd2 growth inactive.
For CCOc1ccc(CN2CCC(N(C(=O)CC)C3CCOCC3)CC2)cc1 the results were Pf Dd2 growth inactive.
For COC[C@@H]1CN(C(=O)c2cn3ccccc3n2)C[C@H]1c1nc(C)no1 the results were Pf Dd2 growth inactive.
Screening Cc1cc(C)c(Cn2c(C(O)c3ccccc3)nc3ccccc32)c(C)c1 (stereo not given) returned Pf Dd2 growth 3.2µM.
Screening Cc1ccccc1Cn1cc(-c2ccncc2)cc1C(=O)O returned Pf Dd2 growth inactive.
COc1ccc2ccc(OCc3nc(C(=O)N4CC(N5CCCCC5)C4)co3)cc2c1 was read as Pf Dd2 growth 8.9µM.
For Cc1cnc(CC2CCN(C(=O)NC(C)C)CC2)n1Cc1ccc(F)cc1 the results were Pf Dd2 growth inactive.
Screening CCNCc1ccc(-c2ccc(Cl)cc2)o1 returned Pf Dd2 growth 12.6µM.
`O=C(c1ccc(F)cc1Cl)N1CCC(n2cc(-c3nc(C4CC4)no3)nn2)C1` (stereo not given) gave Pf Dd2 growth inactive.
`CC(C)CCNc1nc(Nc2ccccc2)c2cnn(C)c2n1` gave Pf Dd2 growth 10µM.
O=C(C1CCCCC1)N1CCCC(c2noc(COc3ccccc3)n2)C1 (stereo not given) was read as Pf Dd2 growth inactive.
`O=C(CCc1conc1-c1ccccc1F)NCc1cc(F)cc(F)c1` gave Pf Dd2 growth inactive.
For CC(=O)N1CCC(C(=O)N2CC(c3nc(CCOc4cccc(C)c4)no3)C2)CC1 the results were Pf Dd2 growth inactive.
`COCCOC1CCN(S(=O)(=O)c2c(C)noc2C)CC1` gave Pf Dd2 growth inactive.
For CCOc1ccccc1CNC(=O)C1CCN(c2nnc(C)c3c(C)n(-c4ccc(C)cc4)nc23)CC1 the results were Pf Dd2 growth 7.1µM.
COC(=O)c1cn([C@H]2CO[C@H]3[C@@H]2OC[C@@H]3NCc2ccco2)nn1 was read as Pf Dd2 growth inactive.
For Cn1nc(C2CCN(C(=O)CCCc3ccccc3)CC2)c2c1CCOC2 the results were Pf Dd2 growth inactive[5.79 µM].
`Cc1cc(-c2nc(-c3c(C)noc3C)cc3cc(C)oc23)ccn1` gave Pf Dd2 growth 11µM.
Cc1cccc(NC(=O)N2CCCC(Cc3noc(-c4cnccn4)n3)C2)c1 (stereo not given) was read as Pf Dd2 growth inactive.
For CC(C)(C)CC(=O)N1CCC(O)(c2csc(CN3CCc4ccccc4C3)n2)CC1 the results were Pf Dd2 growth inactive.
CC(NC(=O)C1CCN(c2cc(C(F)(F)F)ncn2)CC1)c1ccccc1 (stereo not given) was read as Pf Dd2 growth inactive.
For O=C(c1cc(=O)[nH]c2cc(F)ccc12)N1CCCC(CCc2ccc(F)cc2)C1 (stereo not given) the results were Pf Dd2 growth inactive.
Screening CCc1nc2c(c(-c3ccc(O)cc3)n1)CCN(Cc1ccncc1)CC2 returned Pf Dd2 growth inactive.
For COc1cc(NC(=O)CSc2c3c(nc4ccccc24)CCC3)cc(OC)c1OC the results were Pf Dd2 growth inactive.
For O=C(c1cc(F)ccc1F)N1CCC2(CC1)NC(=O)N(Cc1ccccc1)C2=O the results were Pf Dd2 growth inactive.
`COc1ccccc1-c1nnc2n1C(C(=O)NC(C)C)CC2` (stereo not given) gave Pf Dd2 growth inactive.
For Cc1cccn2c(CN(C)CCc3cnn(C)c3)c(C(=O)N(C)CCc3ccccc3)nc12 the results were Pf Dd2 growth inactive.
Cc1ccc(-c2nc3ccccn3c2Nc2ccc3c(c2)OCCO3)o1 was read as Pf Dd2 growth inactive.
`COc1ccccc1-c1nnc2n1C(C(=O)NCc1ccc(F)cc1)CC2` (stereo not given) gave Pf Dd2 growth 4µM.
Cc1onc(-c2cnn(C)c2NCCc2ccccc2)c1C(=O)NCc1ccoc1 was read as Pf Dd2 growth inactive.
For CCOc1ccc(-c2nc(C3CC(=O)N(c4ccc(F)cc4)C3)no2)cc1OCC (stereo not given) the results were Pf Dd2 growth inactive.
Screening CC1(C(=O)NCc2cccc(F)c2)COCc2cnc(Nc3ccccc3)nc21 (stereo not given) returned Pf Dd2 growth inactive.
COc1cc(C(=O)N2CCN(CCc3ccccn3)CC2)cc(OC)c1OC was read as Pf Dd2 growth 2.8µM.
For COc1cc(-c2nc(-c3c(C)noc3C)cc3c2cc(C)n3C)ccn1 the results were Pf Dd2 growth inactive.
Screening O=C(Cc1ccc(N(Cc2ccc(F)cc2)C(=O)c2ccco2)cc1)NCc1ccc(F)cc1 returned Pf Dd2 growth inactive.
COc1ccc(C)cc1-n1c(-c2ccc(Cl)cc2)cc2c1CC(C)(C)CC2=O was read as Pf Dd2 growth 1µM.
`Cn1nccc1C(=O)NCc1ccc2c(c1)CCN2C(=O)c1ccc(F)cc1` gave Pf Dd2 growth inactive.
COc1ccccc1N1CCN(S(=O)(=O)c2ccc(-c3coc(C)n3)cc2)CC1 was read as Pf Dd2 growth inactive.
Screening COCc1cc(=O)n(CC(=O)Nc2ccccc2OC)c(N2CCOCC2)n1 returned Pf Dd2 growth inactive.
For COCCCNc1nc2c(-c3ccccc3)nnn2c2ccccc12 the results were Pf Dd2 growth 7.94µM.
COc1cccc(C(=O)NC(C(=O)N2CCCCC2)C2CCN(C(=O)c3cccc(F)c3)CC2)c1 (stereo not given) was read as Pf Dd2 growth 8.9µM.
COCCNC(=O)c1ccc2c(c1)N(Cc1cc(C)ccc1C)C(=O)c1ccccc1S2(=O)=O was read as Pf Dd2 growth inactive.
`CCn1cc(S(=O)(=O)c2cccc(Cl)c2)c(=O)c2cc(F)c(N3CCC(C)CC3)cc21` gave Pf Dd2 growth inactive.
`COCCN1C(=O)CS(=O)(=O)C12CCN(C(=O)COc1ccc(Cl)cc1)CC2` gave Pf Dd2 growth inactive.
Screening Cc1ccc(NC(=O)Cn2c(CCC(=O)O)ccc2-c2cccs2)cc1Cl returned Pf Dd2 growth inactive.
`COc1ccccc1OCc1cc(C(=O)NCc2cnc(C)cn2)n[nH]1` gave Pf Dd2 growth inactive.
CCOC(=O)C1CCCN(C(=O)c2cc3c(Cl)nc4ccccc4c3s2)C1 (stereo not given) was read as Pf Dd2 growth inactive.
